Measured values reported in publication PMC4336329 (PLoS ONE, 2015).
Among all 310,000 compounds or so, about 14,000 (4.5%) showed an effect of 50% or more. Effects have a minus sign here. The sample as a whole holds a higher share of strong results than the screen did.

target: human ether-à-go-go-related gene (hERG) potassium channel (human, UniProt Q12809); test: primary screen, population patch clamp on CHO cells stably expressing hERG; higher = less effect of the substance
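Note: peak tail current of the secondary pulse compared with the same well before compound.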

Chain of human ether-à-go-go-related gene (hERG) potassium channel (Q12809 whole entry, looked up): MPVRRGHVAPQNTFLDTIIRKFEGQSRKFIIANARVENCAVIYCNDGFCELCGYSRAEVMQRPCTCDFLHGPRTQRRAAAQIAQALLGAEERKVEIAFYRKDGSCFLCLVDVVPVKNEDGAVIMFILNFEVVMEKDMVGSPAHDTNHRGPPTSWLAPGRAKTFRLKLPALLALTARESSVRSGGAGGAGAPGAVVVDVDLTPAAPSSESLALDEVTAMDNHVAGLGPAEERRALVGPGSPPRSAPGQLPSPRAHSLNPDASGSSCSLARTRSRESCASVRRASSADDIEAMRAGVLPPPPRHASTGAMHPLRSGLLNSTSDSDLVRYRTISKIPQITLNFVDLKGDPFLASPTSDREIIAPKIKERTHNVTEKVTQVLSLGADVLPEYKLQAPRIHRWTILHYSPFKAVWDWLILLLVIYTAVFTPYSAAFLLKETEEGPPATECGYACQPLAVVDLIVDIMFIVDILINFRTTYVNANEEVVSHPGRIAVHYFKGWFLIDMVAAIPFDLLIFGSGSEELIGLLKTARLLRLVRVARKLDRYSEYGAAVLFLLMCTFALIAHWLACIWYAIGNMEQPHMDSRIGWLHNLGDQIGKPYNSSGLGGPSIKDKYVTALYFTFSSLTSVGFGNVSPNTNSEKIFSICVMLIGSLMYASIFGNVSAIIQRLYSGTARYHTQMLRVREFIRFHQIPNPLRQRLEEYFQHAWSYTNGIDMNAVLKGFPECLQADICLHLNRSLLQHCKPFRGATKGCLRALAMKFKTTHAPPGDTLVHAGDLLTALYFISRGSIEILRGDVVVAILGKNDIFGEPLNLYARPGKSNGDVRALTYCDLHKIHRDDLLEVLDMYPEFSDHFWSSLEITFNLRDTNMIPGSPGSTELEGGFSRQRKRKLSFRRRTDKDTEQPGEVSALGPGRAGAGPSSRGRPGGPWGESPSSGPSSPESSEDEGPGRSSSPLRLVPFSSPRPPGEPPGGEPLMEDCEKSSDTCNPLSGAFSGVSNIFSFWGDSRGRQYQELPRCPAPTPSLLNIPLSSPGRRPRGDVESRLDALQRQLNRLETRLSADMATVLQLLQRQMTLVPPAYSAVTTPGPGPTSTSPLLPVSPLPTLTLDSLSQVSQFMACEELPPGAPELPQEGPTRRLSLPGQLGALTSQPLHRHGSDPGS

Compound	hERG current change (%, negative = inhibition) at 10uM [%]
O=C(CSc1nc2[nH]ncc2c(=O)n1-c1ccc(Cl)c(Cl)c1)NCc1ccccc1Cl	-11.4
CCOC(=O)C1(Cc2cccc(OC)c2)CCN(Cc2ccc(OC)c(OC)c2)CC1	-68.8
COc1ccc(-c2c(-c3cc(OC)cc(OC)c3)n(C)c3ccc(-c4cccc5[nH]ccc45)cc23)cc1	16.7
O=C(OCc1ccccn1)C1CCN(C(=O)c2ccc(Cl)cc2)CC1	-36
CCOC(=O)C1(CC2CCCCO2)CCN(C(=O)Nc2ccc(SC)cc2)CC1 (stereo not drawn)	2.65
Cc1ccc(S(=O)(=O)N2CCN3CCCC3C2)cc1 (stereo not drawn)	-6.76
c1ccc2sc(C3CCN(Cc4nnnn4Cc4ccc5c(c4)OCO5)CC3)nc2c1	-8.73
O=C(CSc1nc2c(c(C(F)(F)F)n1)CCc1ccccc1-2)NCc1ccco1	2.99
Cc1ccc2cc(C)c3nnc(SCC(=O)NCc4ccco4)n3c2c1	-25.5
CCOc1ccc(CNS(=O)(=O)c2c(C)nc3sccn3c2=O)cc1OC	-66.1
Cc1ccc(NC(=O)COC(=O)c2ccc3c(c2)OCCO3)cc1S(=O)(=O)N1CCOCC1	6.16
O=[N+]([O-])c1cccc(S(=O)(=O)Nc2ccc(S(=O)(=O)Nc3nccs3)cc2)c1	13.9
CC(=O)c1ccc(NC(=O)CSc2nnc(-c3ccco3)o2)cc1	-73.9
O=C(NCc1cccc(C(F)(F)F)c1)c1cccc(Cl)c1Cl	10.5
COc1ccc(N)cc1NC(=O)CN1CCCC1	19.3
CCCSC1=C(C#N)C(c2cccs2)CC(=O)N1 (stereo not drawn)	3.24
COc1ccc(-c2nn(-c3ccccc3)cc2CNC(C)Cn2cncn2)c(F)c1 (stereo not drawn)	-13
Cc1ccccc1NC(=O)c1ccccc1O	9.03
COC(=O)c1ccccc1N/C=C/C(=O)c1ccc(Br)cc1	16.1
Cc1cccc(-n2cnc3cc(C(=O)N4CCc5ccccc54)ccc32)c1	-61.5
COc1ccccc1CN(C)C(=O)c1cccc(S(=O)(=O)N2CCc3ccccc3C2)c1	-4.08
O=C(c1cccc(Cl)c1)C1CCCN(Cc2ccon2)C1 (stereo not drawn)	-26.3
Cc1nc2ccccc2c2oc(C(=O)N3CCC(N4CCCCC4)CC3)cc12	-38.8
O=C(O)c1ccccc1C(=O)NCc1cccnc1	-32.8
CCn1c(NCc2cccs2)nc2ccccc21	-12.2
O=C(c1ccccn1)N1N=C2/C(=C/c3ccccc3)CCCC2C1c1ccccc1 (stereo not drawn)	-37.1
Cc1nn(Cc2ccccc2)c(C)c1NC(=O)CSc1nc(C2CC2)nc2c1cnn2-c1ccccc1	8.84

Compound	hERG current change (%, negative = inhibition) at 10uM [%]
O=C(NCCNC1CCC(c2ccccc2)CC1)c1ccc(F)cc1 (stereo not drawn)	-58.3
Cc1cccn2cc(CCNS(=O)(=O)c3ccc([N+](=O)[O-])cc3)nc12	-22.7
NC(=O)c1ccccc1NC(=O)CN1CCN(Cc2ccccc2)CC1	-78.3
Cc1cc(Cl)ccc1C(=O)C1CCCN(C2CCSCC2)C1 (stereo not drawn)	-74.3
CCN(CC)CC(=O)NC1CC(C)(C)Cc2c1cnn2-c1ccc(F)cc1 (stereo not drawn)	7.43
COc1ccc(-c2oc3ncnc(N)c3c2-c2ccccc2)cc1	6.52
CCOc1ccccc1NC(=O)CC1NCCNC1=O (stereo not drawn)	-8.89
CCOc1ccc(CCNC(=O)COC(=O)c2cccnc2OCC)cc1OCC	-1.87
COc1ccc(C(=O)N2CCC(C(=O)N3CCN(c4ccccc4)CC3)CC2)cc1	-48.7
CC1CCCC(C)N1CCCNC(=O)c1cc2c(s1)-c1ccccc1OC2 (stereo not drawn)	-69.9
O=C(Nc1ccc(S(=O)(=O)Nc2ncccn2)cc1)c1cncc(Br)c1	10.6
O=C(NCCOc1ccccc1)c1cncc(Br)c1	-26.8
Cc1cccc2c(=O)oc(-c3ccccc3Cl)nc12	14.2
O=C(NC1CCCCCCC1)c1ccccc1O	-6.11
Cc1ccc(C2/C(=C(/O)c3ccccc3)C(=O)C(=O)N2CCN2CCOCC2)o1 (stereo not drawn)	-2.22
COc1cccc(CN2CC(C(=O)NCCc3ccc(C)s3)CCC2=O)c1 (stereo not drawn)	-26.5
Cc1c(C(=O)OCC(=O)NCc2ccco2)oc2ccccc12	2.46
O=C(CSc1nnc(COc2ccc(Cl)cc2)o1)N1CCN(c2ccccc2)CC1	-1.37
CCc1ccc(-c2nc(CN3CCC(C(=O)NCc4ccccc4OC)CC3)c(C)o2)cc1	-68.4
O=C(COC(=O)/C=C/c1cccc(Br)c1)NC1CC1	-2.84
CCCCN(C)CCCNC(=O)c1cc(-c2cccnc2)nc2ccccc12	-60.1
COc1cc(CC(=O)OCC(=O)Nc2cc([N+](=O)[O-])ccc2Cl)cc(OC)c1OC	-50
O=C(C1CCCN(S(=O)(=O)c2cccc3cccnc23)C1)N1CCN(c2ccccc2F)CC1 (stereo not drawn)	-75.5
Cc1ccc(Cn2c(=O)c3ccccc3n3c(CCC(=O)NCCN4CCOCC4)nnc23)cc1	-19.5
Cc1cc(-c2nc(C)c(-c3nnc(SCC(=O)Nc4ccc(Cl)cc4)n3C)s2)no1	2.4
CCS(=O)(=O)Nc1ccc(C2=NN(C(=O)c3ccco3)C(c3cccs3)C2)cc1 (stereo not drawn)	-1.38
O=C(NNS(=O)(=O)c1ccccc1[N+](=O)[O-])c1cc2ccccc2cc1O	-10.9
